Only some compounds are listed: those with a hit (about 2.2% of all), similar ones and a draw of the others.
ANO1 block: blocks the mouse calcium-activated chloride channel TMEM16A | Q8BHY3 | AID 588511 | actives 1.2% (n = 310,000) | normalized B-score (activity score, 25-100; higher = stronger inhibition) at 10 µM | HEK293 TMEM16A/YFP iodide influx fluorescence, ionomycin;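 active = ratio plate-corrected score three or more library SD toward inhibition, starting fluorescence score within five deviations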;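 note: score derived from kinetic fluorescence span divided by baseline fluorescence per well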
M1 PAM parental: nonselective activator or artifact in parental CHO-K1 calcium assay; actives 0.02% (n = 360,000); ATP EC20, Fluo-8 calcium fluorescence; 0% at ATP EC20, 100% at ATP max; activation, % at 3 µM; AID 602247;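 active = activation above the run cutoff, the mean activation of all test compounds plus 3 SD, cut at about 40% in these data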;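 note: peak over basal fluorescence ratio in a 140 s read after ATP addition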
M1 ag parental: nonselective activator or artifact in parental CHO-K1 cells. AID 602248. actives 0.48% (n = 360,000). Fluo-8 calcium fluorescence; scaled to maximal ATP response, vehicle zero. activation, % at 3 µM; in the data active = activation above about 15%;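 note: untransfected CHO-K1 host cells lacking M1 receptor as counterscreen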
NTR1 agonist: agonists of human neurotensin receptor NTR1; P30989; NTR1-U2OS beta-arrestin-GFP spot imaging, agonist mode; activation, % at 20 µM; actives 0.17% (n = 330,000);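 active = activation at or above 40% of the spot to cytoplasm intensity ratio, with at least 20 cells analyzed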;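 note: 0% = DMSO without peptide and 100% = 100 nM NTR1 peptide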
Target sequence (P30989 whole entry, looked up): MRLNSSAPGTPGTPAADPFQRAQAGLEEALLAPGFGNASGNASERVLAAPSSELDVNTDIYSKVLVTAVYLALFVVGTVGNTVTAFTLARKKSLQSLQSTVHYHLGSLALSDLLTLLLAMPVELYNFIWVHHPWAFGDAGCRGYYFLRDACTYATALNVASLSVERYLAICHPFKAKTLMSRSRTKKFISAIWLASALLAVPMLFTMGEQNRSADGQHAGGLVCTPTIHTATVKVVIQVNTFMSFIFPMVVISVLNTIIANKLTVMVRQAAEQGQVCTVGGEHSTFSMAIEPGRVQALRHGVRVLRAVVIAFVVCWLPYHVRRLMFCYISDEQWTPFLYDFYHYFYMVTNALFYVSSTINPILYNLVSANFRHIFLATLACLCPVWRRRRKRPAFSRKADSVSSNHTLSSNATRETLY
ANO1 activ: activators or potentiators of mouse TMEM16A chloride channel. Q8BHY3. HEK293 TMEM16A/YFP-H148Q/I152L, iodide quench fluorescence; stronger effect = lower value. B-score at 10 µM. actives 0.3% (n = 340,000);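 active = fluorescence-ratio B-score plate-corrected deviation score at least 3 library SD below zero, with starting fluorescence score within 5 deviations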;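 note: channel opened by trigger with iodide after compound preincubation; score built on the fluorescence ratio of max minus min over baseline; more negative score means more quench and so TMEM16A activation or potentiation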
CHO-K1 Ca antag: M1 antagonist counterscreen hit in parental CHO-K1 cells; ATP-induced calcium, Fluo-8 fluorescence; inhibition, % at 3 µM; actives 0.6% (n = 360,000);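 active = inhibition above a per-plate cutoff, the plate's mean sample inhibition plus 3 SD, cut at about 24% in these data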;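 note: 0% = DMSO plus EC80 ATP and 100% = DMSO alone without ATP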
Numbers without * were called inactive; i = inactive; · = no result shown.

SMILES	ANO1 block	M1 PAM parental	M1 ag parental	NTR1 agonist	ANO1 activ	CHO-K1 Ca antag
Cc1ccc(S(=O)(=O)/N=C2/NC(=O)/C(=C\c3ccccc3)S2)cc1	·	6	0	0	i	-8
O=C(Cc1ccccc1F)Nc1nc(-c2cccs2)cs1	25*	21	2	0	i	-17
C/C(=N\NC(=S)NCc1ccccc1)c1ccccc1	i	7	1	0	i	-2
CN(C)S(=O)(=O)c1cccc(NC(=S)Nc2cc(Cl)cc(Cl)c2)c1	100*	16	4	2	i	11
NS(=O)(=O)c1ccc(NC(=S)N2CCN(c3ccc(Cl)c(Cl)c3)CC2)cc1	i	5	1	11	i	8
CCCN(CCC)S(=O)(=O)c1ccc(C(=O)Nc2nnc(-c3cc(OC)cc(OC)c3)o2)cc1	100*	18	0	2	i	-2
CN1CCCC(OC(=O)CCCCC(=O)OC2CCCN(C)C2)C1 (stereo unspecified)	i	-6	-1	0	i	26*
CC(=O)c1ccc(OCC(O)CN2CCN(Cc3ccccc3)CC2)cc1 (stereo unspecified)	i	11	0	0	i	-4
Cc1csc2ncc(C(=O)NC(C)c3ccccc3)c(=O)n12 (stereo unspecified)	i	4	16*	4	i	14
CC1Cc2nc(SCC(=O)Nc3ccc4c(c3)OCO4)n(CCc3ccccc3)c(=O)c2S1 (stereo unspecified)	i	5	1	-1	-5.2*	11
COc1cccc(-c2nc(-c3ccc4c(c3)-c3ccccc3S4(=O)=O)c(-c3ccccc3)[nH]2)c1OC	i	-9	-1	1	i	27*
O=C(CCc1ccccc1)NC(=S)Nc1ccc2c(c1)C(=O)OC2	i	3	16*	2	i	6
CC(C)(C)NC(=O)NC(=O)CN1CCN(c2ncc(C(F)(F)F)cc2Cl)CC1	25*	12	1	1	i	-10
CN(c1cc(Cl)c2c(c1)OCO2)c1cc2c(c3c1ccn3C)C1CCC2C1 (stereo unspecified)	·	3	0	·	·	27*
CCOC(=O)C1CCN(C(=O)CSCc2nc(-c3ccc(OCC)cc3)oc2C)CC1	100*	4	6	0	i	-2
Cc1ccc(S(=O)(=O)C2(C(=O)N3CCCC(C)C3)CC2)cc1 (stereo unspecified)	25*	-6	0	0	i	8
O=C(NCc1ccccc1Cl)[C@H]1CCCN1C(=O)[C@H]1CCCN1C(=O)c1ccccc1	·	19	2	·	·	-18
Cc1cc(NC(=O)c2ccc(S(=O)(=O)N3CCCC3)cc2)nc2c1c(=O)oc1ccccc12	·	-3	0	·	-14*	-5
O=C(Cn1c2ccccc2c(=O)c2cc([N+](=O)[O-])ccc21)Nc1ccccc1Cl	i	21	15*	4	i	0
Cc1ccc(C)n1CCN1CCN(CC(=O)Nc2ccc(S(N)(=O)=O)cc2)CC1	i	-5	0	1	i	29*
CCOC(=O)C1=CCC(c2ccc(CC)cc2)N(S(=O)(=O)c2ccc(C)cc2)C1 (stereo unspecified)	·	-2	1	·	·	12
Cn1c(C(=O)Nc2ccc3c(c2)OCO3)cc2c(=O)n(C)c3ccccc3c21	i	9	0	6	-6.8*	3
COc1ccc(-n2c(SCc3ccc([N+](=O)[O-])cc3)nnc2-c2ccccc2)cc1	i	25	16*	6	i	-1
Cc1cccc(NC(=O)C2(c3ccc([N+](=O)[O-])cc3)CCCC2)c1	i	8	19*	0	i	3
O=C(COC(=O)c1cc(-c2cccc(Br)c2)nc2ccccc12)NCC1CCCO1 (stereo unspecified)	i	-14	0	4	i	28*
SMILES	ANO1 block	M1 PAM parental	M1 ag parental	NTR1 agonist	ANO1 activ	CHO-K1 Ca antag
C[C@H]1CN([C@@H](C)CO)C(=O)c2cc(NC(=O)C3CCCCC3)ccc2O[C@H]1CN(C)S(=O)(=O)c1ccccc1	·	15	0	-1	i	-16
O=C(N/N=C/c1ccc(Cl)cc1Cl)c1cccc(N2CCCC2=O)c1	i	4	0	1	i	0
O=S1(=O)C[C@H](N2CCCC2)[C@@H](COCc2ccccc2)N1	·	-8	0	·	·	25*
CC(O)[C@H](NC(=O)C1(c2ccccc2)CCN(C(=O)OC(C)(C)C)CC1)C(=O)O (stereo partly specified)	i	17	1	1	i	-11
CN(C)S(=O)(=O)c1cccc(NC(=O)CSc2nc3ccccc3[nH]2)c1	i	3	7	1	i	9
Cc1ccc(-c2nn3cnnc3c3ccccc23)cc1C	i	-4	0	1	i	24*
CC(OC(=O)Cc1ccc(Br)cc1)C(=O)NC1CCCC1 (stereo unspecified)	·	4	0	-1	i	-6
COC(=O)Cc1ccc(NC(=S)NCCCN2CCOCC2)cc1	i	23	1	0	i	-10
O=C(CSc1nccn1-c1ccc(F)cc1)NCc1ccc2c(c1)OCO2	i	18	0	0	i	-5
Cc1cc(N2CCN(c3ccccc3)CC2)nc2ccccc12	i	22	24*	4	i	-10
NC(=O)c1ncn([C@@H]2O[C@H](CNCc3c(OCc4ccccc4F)ccc4ccccc34)[C@@H](O)[C@H]2O)n1	·	16	1	·	·	-1
C=CCn1c(Cn2c(-c3cnccn3)nc3ccccc32)nc2ccccc21	·	0	0	·	·	5
CCN(c1ccccc1)S(=O)(=O)c1ccc(C(=O)N2CCN(c3ccccc3F)CC2)cc1	·	8	1	·	·	-5
COc1ccc(NC(=O)COc2ccccc2Cc2ccccc2)cc1S(N)(=O)=O	i	-2	18*	2	i	48*
COc1ccc(S(=O)(=O)N2CCC(C(=O)N[C@@H](C)C(=O)NCc3ccccn3)CC2)cc1	·	-11	0	·	·	-3
O=C(NCc1ccc(F)cc1)c1cc(C2CCCN(C(=O)c3ccc4c(c3)CCO4)C2)on1 (stereo unspecified)	·	18	3	·	·	-7
Cc1ccc2[nH]c3c(N4CCOCC4)ncnc3c2c1	i	4	5	0	i	-2
CCOC(=O)C1CCN(CCC(=O)Nc2cc(C)ccc2C)CC1	i	8	16*	0	i	-4
O=C(Nc1ccccc1)c1ccccc1NS(=O)(=O)c1ccc(Cl)s1	100*	5	8	3	i	7
CC1=C/C(=N\OS(=O)(=O)c2ccccc2)C(C)=CC1=O	100*	2	12	28	-6.4*	37*
Cc1cc(=O)[nH]c(-c2ccccc2OC(F)(F)F)n1	i	14	18*	0	i	-2

Assay outcomes: PubChem BioAssay, several laboratories
